Measurements taken from PubChem BioAssay AID720489 (Milwaukee Institute for Drug Discovery, 2013).
The list shows a part of the results. Values without a mark were called inactive.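 The calls were made as follows: active = fluorescence interference ratio at or below 0.8 quencher or at or above a set limitenhancer; inactive = the rest.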

Assay: compounds quenching or enhancing NS3h-DNA Cy5 signal – biochemical, ChemBridge library, Cy5-DNA-NS3h complex, artefact control for HCV NS3 helicase inhibitor project, confirmation (AID 720489);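 also: ratio of compound fluorescence to mean of negative controls so 1 means no interference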
Conditions: Cy5-dT15 DNA/NS3h fluorescence interference counterscreen; at 100 µM

**Q.** Which fluorescence interference ratio does the source give for `CCOc1cc(C=C2C(=O)NC(=O)NC2=O)cc(Br)c1OCCOc1ccccc1C` here?
**A.** 0.809
